Assay [1] can be described thus: qHTS assay to identify small molecule antagonists of the thyroid receptor (TR) signaling pathway - cell viability counter screen (AID 743064). Further: nearly all actives have a fitted effect of over 50% in size. Further: potency means the concentration at half of the fitted maximal effect. The gist of the method: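 GH3.TRE-Luc rat pituitary cells dosed after 4 hr plating, co-stimulated with T3 at 1 nM final, incubated 23.5 h at 37 C. Viability measured in the same wells by CellTiter-Fluor fluorescence after 30 min further at 37 C.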
(In general: In qHTS, concentration-response curves come from the screen itself.)

The nature of assay [2]: qHTS assay to identify small molecule antagonists of the thyroid receptor (TR) signaling pathway (AID 743065). Further: nearly all actives have a fitted effect of over 55% in size. Further: potency means the concentration at half of the fitted maximal effect. The gist of the method: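 GH3.TRE-Luc rat pituitary cells carrying two TR response elements driving luciferase were plated for 4 h, given compound plus 1 nM T3 (final), and incubated 23.5 h at 37 C. ONE-Glo luminescence measured reporter inhibition; CellTiter-Fluor fluorescence tracked cytotoxicity.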

Assay [3] has as its system thyroid hormone receptor (rat, GH3 cells). In words: qHTS assay to identify small molecule agonists of the thyroid receptor (TR) signaling pathway (AID 743066; calls by dose curve; further: potency means the concentration at half of the fitted maximal effect).
In assay [4] the target is Estrogen receptor (Homo sapiens) (UniProt P03372). As to the kind of experiment: qHTS assay to identify small molecule antagonists of the estrogen receptor alpha (ER-alpha) signaling pathway (AID 743069; active means well fitted curve in the direction sought with a large enough effect in the signal ratio in the repeat runs, not every such curve was filed as active; inconclusive means weak or mixed curves, or effect the other way; inactive means no such curve, though single readings can be large or run the other way; the % refers to the signal ratio; further: potency means the concentration at half of the fitted maximal effect). The gist of the method: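 HEK293 cells stably carrying an ER-alpha-UAS-bla beta-lactamase reporter were pre-cultured overnight in 2% charcoal-stripped FBS medium. Test compounds in DMSO were added together with 17beta-estradiol for 18 hr at 37C. Read-out was fluorescence after 2 hr with LiveBLAzer B/G FRET substrate at room temperature.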

Assay [5] in a line: qHTS assay to identify small molecule antagonists of the estrogen receptor alpha (ER-alpha) signaling pathway - cell viability counter screen (AID 743074; calls by dose curve; further: nearly all actives have a fitted effect of over 45% in size).
Assay [6] concerns the target Estrogen receptor (Homo sapiens) (UniProt P03372). In words: qHTS assay to identify small molecule agonists of the estrogen receptor alpha (ER-alpha) signaling pathway (AID 743075; calls by dose curve).
For assay [7] the target is unchanged. In words: qHTS assay to identify small molecule agonists of the estrogen receptor alpha (ER-alpha) signaling pathway using the BG1 cell line (AID 743079). Further: nearly all actives have a fitted effect of over 20% in size.
Assay [8] is described as follows: qHTS assay to identify small molecule antagonists of the estrogen receptor alpha (ER-alpha) signaling pathway using the BG1 cell line (AID 743080; calls by dose curve;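 further: BG1 cells stimulated with 17beta-estradiol alongside compound; series mostly up to about 70 µM; nearly all actives have a fitted effect of over 25% in size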). The gist of the method:
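BG1-Luc-4E2 cells (endogenous full-length ER-alpha, stable 4×ERE-luciferase) were starved 5 days in phenol-red-free medium with 10% charcoal-stripped FBS, plated 24 h, then given compound plus 17beta-estradiol for 21.5 h at 37 C; ONE-Glo luminescence read after 30 min.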

Assay [9] is described as follows: qHTS assay to identify small molecule antagonists of the estrogen receptor alpha (ER-alpha) signaling pathway using the BG1 cell line - cell viability counter screen (AID 743081).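 Further: compound given together with 17beta-estradiol as the ER stimulus; series mostly up to about 70 µM; nearly all actives have a fitted effect of over 45% in size.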
In the next assay the target is Aromatase (Homo sapiens) (UniProt P11511). In words: qHTS assay to identify aromatase inhibitors (AID 743083). Further: series mostly up to about 70 µM; nearly all actives have a fitted effect of over 55% in size.

Unmarked numbers belong to inactive results. Activity calls are given as the source filed them. Unless noted, the call rests on the fitted dose curve; in most records, active means well fitted curve in the direction sought with a large enough effect in the repeat runs; inconclusive means weak or mixed curves; inactive means no such curve, though single readings can be large; an effect the other way counts as inactive or inconclusive.

Estrogen receptor (Homo sapiens), sequence (P03372 whole entry, looked up): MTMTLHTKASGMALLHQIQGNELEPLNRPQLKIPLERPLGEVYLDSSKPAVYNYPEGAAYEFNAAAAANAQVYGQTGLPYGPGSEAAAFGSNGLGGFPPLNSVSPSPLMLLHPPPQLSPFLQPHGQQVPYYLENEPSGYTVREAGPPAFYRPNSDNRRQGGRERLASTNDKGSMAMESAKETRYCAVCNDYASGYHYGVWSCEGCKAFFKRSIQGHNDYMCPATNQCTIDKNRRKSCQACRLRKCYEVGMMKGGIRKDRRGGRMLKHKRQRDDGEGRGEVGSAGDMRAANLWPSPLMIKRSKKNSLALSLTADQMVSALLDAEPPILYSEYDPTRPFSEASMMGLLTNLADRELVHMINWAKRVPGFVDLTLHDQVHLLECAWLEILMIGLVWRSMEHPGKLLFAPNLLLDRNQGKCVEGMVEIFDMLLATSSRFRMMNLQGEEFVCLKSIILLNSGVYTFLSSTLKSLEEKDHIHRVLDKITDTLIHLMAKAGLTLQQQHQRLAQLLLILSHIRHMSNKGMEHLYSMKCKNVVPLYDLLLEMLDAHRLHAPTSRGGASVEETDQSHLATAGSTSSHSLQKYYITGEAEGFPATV
Aromatase (Homo sapiens), sequence (P11511 whole entry, looked up): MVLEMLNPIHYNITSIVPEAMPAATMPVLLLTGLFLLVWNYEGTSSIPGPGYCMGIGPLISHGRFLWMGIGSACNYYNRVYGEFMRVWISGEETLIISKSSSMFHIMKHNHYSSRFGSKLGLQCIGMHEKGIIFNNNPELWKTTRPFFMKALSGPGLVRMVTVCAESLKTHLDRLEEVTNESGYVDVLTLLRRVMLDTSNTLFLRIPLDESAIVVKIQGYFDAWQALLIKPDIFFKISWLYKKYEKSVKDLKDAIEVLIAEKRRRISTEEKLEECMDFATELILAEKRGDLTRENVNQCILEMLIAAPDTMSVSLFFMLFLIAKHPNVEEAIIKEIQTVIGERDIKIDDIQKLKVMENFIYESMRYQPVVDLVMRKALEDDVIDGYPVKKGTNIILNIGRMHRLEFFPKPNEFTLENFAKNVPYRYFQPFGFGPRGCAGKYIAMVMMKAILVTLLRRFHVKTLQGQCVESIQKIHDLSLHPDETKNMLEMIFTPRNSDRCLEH

On to `OCCNCc1ccccc1`, for which the Potency entry in assay [1], in assay [2], in assay [3], in assay [4], in [5] and in assay [6] was “inactive” in each case. The Potency result (in [7]; in [8]; in assay [9]; with Aromatase (Homo sapiens)) was “inactive” in each case.

Consider `CN1CCC(N(Cc2cccs2)c2ccccc2)CC1`, for which the figures for the Potency in assay [1] and in [2] were 11.9 µM (active) and 23.7 µM (active), respectively. The Potency result in assay [3], in [4], in assay [5], in [6], in [7] and in assay [8] was “inactive” in each case. Also, the Potency entry (in assay [9]; in the assay with Aromatase (Homo sapiens)) was “inactive” throughout.

On to `NCCCN1CCOCC1`, for which the Potency entry in assay [1], in [2], in assay [3], in assay [4], in assay [5] and in assay [6] was “inactive” in each case. Besides, the Potency result (in assay [7]; in [8]; in [9]; with Aromatase (Homo sapiens)) was “inactive” throughout.

For the compound `CC(=O)OC[C@H]1O[C@@H](n2ncc(=O)[nH]c2=O)[C@H](OC(C)=O)[C@@H]1OC(C)=O`, the Potency result in assay [1], in assay [2], in [3], in assay [5], in [6] and in assay [7] was “inactive” each time. Besides, the Potency result (in assay [8]; in [9]; in the assay with Aromatase (Homo sapiens)) was “inactive” in each case. For the same compound, the Potency in assay [4] was 2.68 µM [inconclusive] (active).

With `Nc1cccc(S(=O)(=O)c2cccc(N)c2)c1`, the Potency entry in assay [1], in assay [2], in assay [3], in assay [4], in assay [5] and in assay [6] was “inactive” throughout. For the same compound, the Potency result (in assay [7]; in assay [8]; in [9]; with Aromatase (Homo sapiens)) was “inactive” throughout.

For `O=[N+]([O-])c1ccc2[nH]ncc2c1`, the Potency entry in assay [1], in [2], in [3], in assay [4], in assay [5] and in [6] was “inactive” each time. In addition, the Potency entry (in assay [7]; in assay [8]; in assay [9]; with Aromatase (Homo sapiens)) was “inactive” throughout.

Turning to `Cc1[nH]c(C)c(Cl)c(=O)c1Cl`, the Potency entry in assay [1], in [2], in assay [3], in [4], in assay [5] and in [6] was “inactive” throughout. Further, the Potency entry (in assay [7]; in assay [8]; in assay [9]; in the assay with Aromatase (Homo sapiens)) was “inactive” each time.

As for `COC(C)OC`, the Potency result in assay [1], in [2], in [3], in assay [4], in assay [5] and in assay [6] was “inactive” each time. The Potency result (in assay [7]; in assay [8]; in [9]; in the assay with Aromatase (Homo sapiens)) was “inactive” each time.

Take `Nc1cccc([N+](=O)[O-])c1`: the Potency result in assay [1], in [2], in assay [3], in assay [4], in assay [5] and in [6] was “inactive” in each case. The Potency entry in assay [7], in assay [8] and in assay [9] was “inactive” throughout.

As to `Cc1ncc(CO)c(C=O)c1O`, the Potency result in [1], in assay [2], in assay [3], in assay [4], in assay [5] and in [6] was “inactive” throughout. Besides, the Potency entry (in assay [7]; in assay [8]; in assay [9]; in the assay with Aromatase (Homo sapiens)) was “inactive” throughout.

With `CCNc1cc(O)ccc1C`, the Potency entry in assay [1], in assay [2], in assay [3], in assay [4], in assay [5] and in assay [6] was “inactive” throughout. The Potency result (in assay [7]; in [8]; in assay [9]; in the assay with Aromatase (Homo sapiens)) was “inactive” each time.

On to `C[C@H](CCC(=O)O)[C@H]1CC[C@H]2[C@@H]3CC[C@@H]4C[C@H](O)CC[C@]4(C)[C@H]3C[C@H](O)[C@]12C`, for which the Potency entry in assay [1], in [3], in [4], in [5], in assay [6] and in assay [7] was “inactive” each time. In addition, the Potency entry (in [8]; in assay [9]; with Aromatase (Homo sapiens)) was “inactive” in each case. Moreover, the Potency in assay [2] was 68.8 µM (active).

In the case of `C=C1[C@H]2CC[C@@H]3[C@H]2C(C)(C)CCC[C@]13C`, the Potency entry in assay [1], in assay [2], in [3], in [4], in assay [5] and in assay [6] was “inactive” each time. The Potency result (in [7]; in assay [8]; in assay [9]; with Aromatase (Homo sapiens)) was “inactive” throughout.

For `C=C(C)C(=O)OCC`, the Potency result in assay [1], in assay [2], in [3], in [4], in [5] and in [6] was “inactive” in each case. The Potency entry (in assay [7]; in assay [8]; in assay [9]; in the assay with Aromatase (Homo sapiens)) was “inactive” throughout.

Take `CCOC(=O)c1cccnc1`: the Potency result in assay [1], in assay [2], in assay [3], in assay [4], in [5] and in assay [6] was “inactive” throughout. Further, the Potency entry (in assay [7]; in assay [8]; in assay [9]; with Aromatase (Homo sapiens)) was “inactive” throughout.

As for `CCCCC(CC)COC(=O)CCCCCCCCC(=O)OCC(CC)CCCC` (configuration not stated), the Potency result in [1], in [2], in assay [3], in [4], in assay [5] and in [6] was “inactive” throughout. For the same compound, the Potency entry (in assay [8]; in [9]; with Aromatase (Homo sapiens)) was “inactive” in each case.

As for `COCC(C)OC(C)=O` (configuration not stated), the Potency result in [1], in [2], in assay [3], in assay [4], in assay [5] and in assay [8] was “inactive” in each case. Moreover, the Potency result (in assay [9]; with Aromatase (Homo sapiens)) was “inactive” each time.

As to `C[C@@H](c1ncncc1F)C(O)(Cn1cncn1)c1ccc(F)cc1F` (some centres not stated), the Potency result in assay [1], in assay [2], in assay [3], in assay [4], in assay [6] and in assay [7] was “inactive” each time. Besides, the Potency entry (in [8]; in [9]; with Aromatase (Homo sapiens)) was “inactive” throughout.

As for `CCCCC/C=C\C/C=C\CCCCCCCC(=O)NC(C)c1ccccc1` (configuration not stated), the Potency entry in assay [1], in assay [2], in assay [3], in assay [5], in [6] and in assay [7] was “inactive” in each case. In addition, the Potency entry in [8] and in assay [9] was “inactive” in each case.

Consider `O=C1C(O)=C(O)C(=O)C(O)=C1O`, for which the Potency entry in assay [1], in assay [2], in assay [3], in [4], in assay [5] and in assay [6] was “inactive” each time. Further, the Potency entry (in [7]; in assay [8]; in assay [9]; in the assay with Aromatase (Homo sapiens)) was “inactive” in each case.

Regarding `ClCCOCCOCCCl`, the Potency entry in [1], in [2], in assay [3], in assay [5], in assay [6] and in [7] was “inactive” throughout. In addition, the Potency result (in assay [8]; in [9]; in the assay with Aromatase (Homo sapiens)) was “inactive” throughout.

Consider `NCC(=O)CCC(=O)O`, for which the Potency result in [1], in assay [2], in assay [4], in assay [5], in assay [6] and in assay [7] was “inactive” in each case. The Potency entry (in [8]; in assay [9]; with Aromatase (Homo sapiens)) was “inactive” in each case. The Potency in assay [3] was 26.6 µM (active).

Values taken from PubChem BioAssay (Tox21).
